# Data reported in PubChem BioAssay.
# Activity calls are given as the source filed them.
# Legend:
# [1] = test system: PRMT1 (protein arginine N-methyltransferase 1); assay: PRMT1 binders on small-molecule microarrays, primary screen, biochemical, small-molecule microarray, 635 nm fluorescence (AID 1088); details: small-molecule microarray binding, higher = more signal;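 also: binding of Prmt1 protein to compounds spotted on small-molecule microarray slides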
# [2] = yeast growth modulation, basal conditions, primary screen, YJM789 clinical isolate, OD600, 24 h (AID 1089);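 also: growth of clinical yeast isolate S. cerevisiae YJM 789 seeded 1000 cells per well; test concentration not given here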; details: S. cerevisiae YJM789 growth, higher = more signal, called active from +8 up or from −8 down
# [3] = fission yeast growth modulation, primary screen, strain 972, OD600, 24 h, no modulator (AID 1090);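 also: basal condition with compound alone and no growth modifier present; test concentration not given here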; details: S. pombe 972 growth, higher = more signal, called active from +8 up or from −8 down
# [4] = S. cerevisiae growth modulation with rapamycin, primary screen, strain BY4716, OD600, 96 h (AID 1091); details: higher = more signal, called active from +8 up or from −8 down; also: test concentration not given here
# [5] = target: Torsin-1A-interacting protein 2 (Homo sapiens) (UniProt Q8NFQ8); assay: LULL1 binders on small-molecule microarray, primary screen, cell lysate, human LULL1 lysate, 635/667 nm fluorescence (AID 1092); details: hLULL1 lysate binding, 635 nm fluorescence, higher = more signal;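 also: probe is lysate of COS7 cells overexpressing human LULL1; score merges per-feature 667 nm fluorescence with signal-to-noise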
# Chain of Torsin-1A-interacting protein 2 (Homo sapiens) (Q8NFQ8 whole entry, looked up): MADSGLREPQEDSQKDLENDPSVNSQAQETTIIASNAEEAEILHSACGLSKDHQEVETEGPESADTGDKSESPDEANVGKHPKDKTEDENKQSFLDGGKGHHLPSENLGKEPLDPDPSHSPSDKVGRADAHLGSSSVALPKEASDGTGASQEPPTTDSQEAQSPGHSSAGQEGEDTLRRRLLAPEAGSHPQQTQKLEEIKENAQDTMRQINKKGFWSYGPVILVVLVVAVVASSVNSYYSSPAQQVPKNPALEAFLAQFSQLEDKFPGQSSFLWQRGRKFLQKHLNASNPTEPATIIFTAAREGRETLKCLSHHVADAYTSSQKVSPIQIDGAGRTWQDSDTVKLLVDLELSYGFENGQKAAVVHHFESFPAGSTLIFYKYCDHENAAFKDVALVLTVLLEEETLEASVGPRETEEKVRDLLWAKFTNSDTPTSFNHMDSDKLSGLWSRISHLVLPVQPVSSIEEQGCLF
# [6] = E. coli growth modulation, two-sided OD650, primary screen, E. coli filamentation project, strain DRC41, 24 h (AID 1093); details: OD650, 24 h, higher = more signal, called active from +8 up or from −8 down;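 also: MC1000 strain lacking acrAB efflux and sulA so SOS filamentation is blocked; test concentration not given here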
# [7] = small-molecule microarray binders of probe aLefty2, primary screen, biochemical, biotinylated probe, 635/667 nm fluorescence (AID 1094); details: higher = more signal;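 also: score merges spot fluorescence near 667 nm with spot signal-to-noise ratio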
# [8] = test system: Noggin (protein binding on small-molecule microarray); assay: Noggin binders on small-molecule microarray, primary screen, biochemical, 635/667 nm fluorescence (AID 1095); details: 635 nm fluorescence, higher = more signal;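 also: score merges 667 nm feature fluorescence with signal to noise over triplicate slides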
# [9] = target: Neurogenic locus notch homolog protein 3 (Homo sapiens) (UniProt Q9UM47); assay: NOTCH3 binders on small-molecule microarray, primary screen, biochemical, 635/667 nm fluorescence (AID 1096); details: NOTCH3 binding, 635 nm fluorescence, higher = more signal
# Chain of Neurogenic locus notch homolog protein 3 (Homo sapiens) (Q9UM47 whole entry, looked up): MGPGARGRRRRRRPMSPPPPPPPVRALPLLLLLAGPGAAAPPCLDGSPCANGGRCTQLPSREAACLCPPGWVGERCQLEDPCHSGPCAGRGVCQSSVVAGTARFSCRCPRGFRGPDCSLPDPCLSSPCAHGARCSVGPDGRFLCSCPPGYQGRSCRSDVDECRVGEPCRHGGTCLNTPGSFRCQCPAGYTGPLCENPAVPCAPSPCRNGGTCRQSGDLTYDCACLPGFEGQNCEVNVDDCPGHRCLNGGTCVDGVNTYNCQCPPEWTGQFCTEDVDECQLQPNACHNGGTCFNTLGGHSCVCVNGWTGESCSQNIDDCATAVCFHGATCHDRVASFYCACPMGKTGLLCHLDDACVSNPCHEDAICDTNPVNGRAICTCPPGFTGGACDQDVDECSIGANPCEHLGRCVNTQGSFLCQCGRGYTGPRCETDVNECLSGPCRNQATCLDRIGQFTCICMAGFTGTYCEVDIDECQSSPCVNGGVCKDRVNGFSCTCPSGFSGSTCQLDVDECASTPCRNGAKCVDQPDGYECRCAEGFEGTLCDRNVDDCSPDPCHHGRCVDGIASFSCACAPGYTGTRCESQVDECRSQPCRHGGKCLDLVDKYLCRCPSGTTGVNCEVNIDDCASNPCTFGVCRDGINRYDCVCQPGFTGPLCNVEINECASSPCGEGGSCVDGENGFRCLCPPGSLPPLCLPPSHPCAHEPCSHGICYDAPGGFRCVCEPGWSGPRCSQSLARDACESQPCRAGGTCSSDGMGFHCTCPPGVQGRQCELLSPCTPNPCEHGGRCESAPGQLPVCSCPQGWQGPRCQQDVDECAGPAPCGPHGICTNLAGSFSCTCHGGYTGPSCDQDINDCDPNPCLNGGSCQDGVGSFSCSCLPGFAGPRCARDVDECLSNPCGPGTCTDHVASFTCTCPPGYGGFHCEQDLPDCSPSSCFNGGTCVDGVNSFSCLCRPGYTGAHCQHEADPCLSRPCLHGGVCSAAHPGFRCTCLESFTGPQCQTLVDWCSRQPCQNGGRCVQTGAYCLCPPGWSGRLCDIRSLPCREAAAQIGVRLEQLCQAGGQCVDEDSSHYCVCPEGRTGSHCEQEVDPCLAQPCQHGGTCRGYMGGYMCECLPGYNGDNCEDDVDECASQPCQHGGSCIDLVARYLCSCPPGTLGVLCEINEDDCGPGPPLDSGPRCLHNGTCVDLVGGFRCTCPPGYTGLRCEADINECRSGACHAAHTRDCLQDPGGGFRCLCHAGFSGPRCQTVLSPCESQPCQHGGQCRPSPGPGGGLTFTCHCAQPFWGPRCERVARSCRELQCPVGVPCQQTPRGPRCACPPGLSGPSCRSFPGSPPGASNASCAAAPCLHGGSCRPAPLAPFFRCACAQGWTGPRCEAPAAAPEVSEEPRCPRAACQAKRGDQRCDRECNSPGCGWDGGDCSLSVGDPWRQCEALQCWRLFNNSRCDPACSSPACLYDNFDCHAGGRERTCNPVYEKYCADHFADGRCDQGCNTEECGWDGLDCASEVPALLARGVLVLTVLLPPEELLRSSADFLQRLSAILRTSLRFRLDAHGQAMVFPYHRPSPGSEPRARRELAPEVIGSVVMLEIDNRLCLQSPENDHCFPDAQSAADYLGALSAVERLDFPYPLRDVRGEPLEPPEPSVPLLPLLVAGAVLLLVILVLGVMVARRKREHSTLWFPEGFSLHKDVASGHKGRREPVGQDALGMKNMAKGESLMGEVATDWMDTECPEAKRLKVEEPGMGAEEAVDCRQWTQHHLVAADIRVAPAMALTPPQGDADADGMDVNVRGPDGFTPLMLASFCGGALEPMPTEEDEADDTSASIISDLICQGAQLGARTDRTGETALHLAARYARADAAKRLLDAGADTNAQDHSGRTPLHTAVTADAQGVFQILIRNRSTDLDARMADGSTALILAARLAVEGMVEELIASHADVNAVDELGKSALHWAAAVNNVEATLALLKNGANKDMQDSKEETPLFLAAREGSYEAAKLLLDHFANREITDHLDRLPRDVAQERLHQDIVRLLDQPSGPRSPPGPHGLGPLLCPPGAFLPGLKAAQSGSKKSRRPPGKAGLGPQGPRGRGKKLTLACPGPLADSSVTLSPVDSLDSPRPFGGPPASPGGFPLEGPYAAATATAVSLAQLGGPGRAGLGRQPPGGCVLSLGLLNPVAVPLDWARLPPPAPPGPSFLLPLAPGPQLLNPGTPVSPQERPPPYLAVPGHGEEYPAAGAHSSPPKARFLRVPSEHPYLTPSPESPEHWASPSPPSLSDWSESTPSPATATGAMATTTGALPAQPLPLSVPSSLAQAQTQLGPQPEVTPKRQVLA
# [10] = small-molecule microarray binders of probe aEGFR, primary screen, biochemical, biotinylated probe, 635/667 nm fluorescence (AID 1097); details: higher = more signal;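 also: probe is a biotinylated anti-EGFR antibody binding compounds printed on slides; score combines fluorescence near 667 nm and signal to noise of each spot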
# [11] = test system: Plasmodium falciparum Sir2 (PF13_0152, Sir2A); assay: pfSir2 binders on small-molecule microarrays, primary screen, biochemical, small-molecule microarray, 635 nm fluorescence (AID 1098); details: small-molecule microarray binding, fluorescence 635 nm; higher = more signal;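 also: score merges spot fluorescence intensity with its signal-to-noise ratio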
# [12] = small-molecule microarray binders of probe aDKK1, primary screen, biochemical, biotinylated probe, 635/667 nm fluorescence (AID 1099); details: higher = more signal;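 also: score merges 667nm spot fluorescence with signal to noise across triplicate slides; reference of the scale not given here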
# [13] = small-molecule microarray binders of probe aCHRDL2, primary screen, biochemical, biotinylated probe, 635/667 nm fluorescence (AID 1100); details: higher = more signal
# [14] = splicing luciferase reporter signal modulators, primary screen, spliceosome inhibition project, cell-based, HEK293, splice +/- reporter (AID 1101); details: luminescence, 24 h, higher = more signal, called active from +8 up or from −8 down;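 also: HEK293 cells carrying a splicing-competent luciferase reporter gene; test concentration not given here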
# [15] = target: Fibroblast growth factor 10 (Homo sapiens) (UniProt O15520); assay: FGF10 binders on small-molecule microarrays, primary screen, biochemical, small-molecule microarray, 635 nm fluorescence (AID 1102); details: FGF10 binding, fluorescence 635 nm, higher = more signal
# Chain of Fibroblast growth factor 10 (Homo sapiens) (O15520 whole entry, looked up): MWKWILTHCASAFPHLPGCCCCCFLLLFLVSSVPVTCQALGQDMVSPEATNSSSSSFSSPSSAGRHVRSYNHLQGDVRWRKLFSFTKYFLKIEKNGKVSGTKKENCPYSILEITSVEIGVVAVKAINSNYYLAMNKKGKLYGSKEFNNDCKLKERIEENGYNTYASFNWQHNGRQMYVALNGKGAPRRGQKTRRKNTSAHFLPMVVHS
# [16] = test system: glycogen synthase kinase-3 (GSK3A per assay name; protocol says GSK3B); assay: GSK3 binders on small-molecule microarrays, primary screen, biochemical, small-molecule microarray, 635 nm fluorescence, GSK3A (AID 1103); details: small-molecule microarray binding, fluorescence 635 nm; higher = more signal; also: the record names both GSK3A and GSK3B
# [17] = target: Epidermal growth factor receptor (Homo sapiens) (UniProt P00533); assay: EGFR binders on small-molecule microarrays, primary screen, biochemical, small-molecule microarray, 635 nm fluorescence (AID 1104); details: EGFR binding, higher = more signal;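 also: score merges 667 nm emission intensity with spot signal to noise over triplicate slides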
# Chain of Epidermal growth factor receptor (Homo sapiens) (P00533 whole entry, looked up): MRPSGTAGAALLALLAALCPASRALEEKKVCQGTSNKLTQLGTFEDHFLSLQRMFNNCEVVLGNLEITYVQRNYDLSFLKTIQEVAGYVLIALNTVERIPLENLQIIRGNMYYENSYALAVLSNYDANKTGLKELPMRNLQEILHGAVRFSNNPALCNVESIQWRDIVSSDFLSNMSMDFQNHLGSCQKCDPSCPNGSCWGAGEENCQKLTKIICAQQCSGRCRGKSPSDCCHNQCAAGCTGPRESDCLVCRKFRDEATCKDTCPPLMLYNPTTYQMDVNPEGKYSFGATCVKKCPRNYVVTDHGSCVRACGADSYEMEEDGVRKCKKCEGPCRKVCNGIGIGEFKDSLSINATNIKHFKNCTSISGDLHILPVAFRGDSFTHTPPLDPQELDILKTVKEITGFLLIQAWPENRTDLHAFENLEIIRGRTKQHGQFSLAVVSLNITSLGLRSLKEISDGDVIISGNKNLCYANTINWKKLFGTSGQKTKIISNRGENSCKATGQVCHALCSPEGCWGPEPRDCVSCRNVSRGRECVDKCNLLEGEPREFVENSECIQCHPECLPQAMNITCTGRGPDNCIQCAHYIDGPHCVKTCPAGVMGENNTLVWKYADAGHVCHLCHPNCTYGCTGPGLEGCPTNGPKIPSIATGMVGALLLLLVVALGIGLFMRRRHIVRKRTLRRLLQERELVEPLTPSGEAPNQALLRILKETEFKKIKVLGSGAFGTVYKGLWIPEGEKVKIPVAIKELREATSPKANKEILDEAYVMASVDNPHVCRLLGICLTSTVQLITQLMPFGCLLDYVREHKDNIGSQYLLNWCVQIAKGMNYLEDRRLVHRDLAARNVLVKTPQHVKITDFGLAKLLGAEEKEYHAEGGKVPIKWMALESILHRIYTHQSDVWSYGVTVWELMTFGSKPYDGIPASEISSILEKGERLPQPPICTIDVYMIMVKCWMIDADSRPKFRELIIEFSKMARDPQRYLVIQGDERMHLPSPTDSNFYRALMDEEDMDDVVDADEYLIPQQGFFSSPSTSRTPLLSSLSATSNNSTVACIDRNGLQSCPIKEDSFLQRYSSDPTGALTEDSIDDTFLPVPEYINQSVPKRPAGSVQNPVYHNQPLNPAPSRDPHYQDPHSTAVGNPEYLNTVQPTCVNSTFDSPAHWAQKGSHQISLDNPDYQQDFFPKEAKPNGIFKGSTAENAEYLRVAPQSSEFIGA
# [18] = target: Follistatin-related protein 3 (Homo sapiens) (UniProt O95633); assay: FSTL3 binders on small-molecule microarrays, primary screen, biochemical, small-molecule microarray, 635 nm fluorescence (AID 1105); details: FSTL3 binding, higher = more signal;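 also: score merges emission near 667 nm and signal to noise per printed spot across three slides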
# Chain of Follistatin-related protein 3 (Homo sapiens) (O95633 whole entry, looked up): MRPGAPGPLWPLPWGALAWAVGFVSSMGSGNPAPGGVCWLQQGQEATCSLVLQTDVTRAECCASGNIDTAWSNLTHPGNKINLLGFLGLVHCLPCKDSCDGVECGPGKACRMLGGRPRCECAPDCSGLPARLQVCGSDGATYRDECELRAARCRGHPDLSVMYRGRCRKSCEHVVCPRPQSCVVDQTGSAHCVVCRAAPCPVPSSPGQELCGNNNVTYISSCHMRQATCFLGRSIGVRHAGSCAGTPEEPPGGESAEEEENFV
# [19] = target: Dickkopf-related protein 1 (Homo sapiens) (UniProt O94907); assay: DKK1 binders on small-molecule microarrays, primary screen, biochemical, small-molecule microarray, 635 nm fluorescence scan (AID 1106); details: DKK1 binding, higher = more signal;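 also: score merges emission near 667 nm with signal to noise over three replicate slides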
# Chain of Dickkopf-related protein 1 (Homo sapiens) (O94907 whole entry, looked up): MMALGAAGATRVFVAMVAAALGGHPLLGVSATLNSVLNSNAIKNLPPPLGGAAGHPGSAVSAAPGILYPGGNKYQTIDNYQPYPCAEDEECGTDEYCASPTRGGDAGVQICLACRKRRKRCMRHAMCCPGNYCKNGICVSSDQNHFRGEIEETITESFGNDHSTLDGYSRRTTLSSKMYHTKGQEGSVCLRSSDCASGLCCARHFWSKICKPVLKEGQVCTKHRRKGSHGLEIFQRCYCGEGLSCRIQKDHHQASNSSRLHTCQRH
# [20] = test system: Inhibin beta A chain (activin A); assay: INHBA (activin A) binders on microarrays, primary screen, biochemical, small-molecule microarray, 635 nm fluorescence scan (AID 1107); details: small-molecule microarray binding, higher = more signal;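 also: mouse activin A protein probed at 4.33 µg/mL on printed slides; score merges bound-protein fluorescence near 667 nm with spot signal-to-noise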
Structure (SMILES),composite z-score [1],z-score [2],z-score [3],z-score [4],composite z-score [5],z-score [6],composite z-score [7],composite z-score [8],composite z-score [9],composite z-score [10],composite z-score [11],composite z-score [12],composite z-score [13],z-score [14],composite z-score [15],composite z-score [16],composite z-score [17],composite z-score [18],composite z-score [19],composite z-score [20]
O=C1C[C@]2(c3ccc([N+](=O)[O-])cc3)C(=O)N(C3CC3)c3cc(CO)ccc3[C@H]2N1C1CCCCC1,0.788,0.0359 (inactive),0.389 (inactive),-1.04 (inactive),1.2,0.221 (inactive),-0.171,-0.533,-0.105,-0.0656,0.389,-0.0619,0.305,-0.282 (inactive),-0.104,0.139,-0.0618,-0.184,-0.198,0.847
C=CCC(OC(C)=O)[C@@H]1[C@@H](N(Cc2ccc(-c3ccccc3)cc2)C(=O)c2cccc3ccccc23)c2cc(OCCCO)ccc2N1C(=O)Cc1ccc(OC)cc1 (stereo not given in full),-0.159,-0.774 (inactive),0.0643 (inactive),-0.631 (inactive),-0.203,-1.09 (inactive),0.0748,0.417,-0.477,0.122,0.057,0.267,0.516,-0.149 (inactive),0.345,-0.102,0.0253,0.13,-0.113,1.37
COc1ccc(C#Cc2ccc3c(c2)[C@]2(C(=O)N3)[C@H](C(=O)O)[C@H]3C(=O)O[C@H](c4ccccc4)[C@H](c4ccccc4)N3[C@@H]2c2ccccc2OCCO)cc1,1.54,1.79 (inactive),0.549 (inactive),0.705 (inactive),2.2,0.969 (inactive),-0.321,0.597,1.04,0.0458,1.54,-0.161,-0.126,-2.14 (inactive),1.16,1.31,0.481,0.509,0.301,-0.658
CC(C)C[C@@H]1NC(=O)[C@@]23C(=O)N[C@@H](Cc4ccccc4)C2[C@H](C)[C@@]2(C)O[C@H]2C3/C=C/C/C=C\CNC(=O)CNC1=O (stereo not given in full),0.514,-0.135 (inactive),-1.1 (inactive),-0.159 (inactive),2.23,-0.52 (inactive),0.0207,0.609,0.53,-0.0812,1.19,-0.268,-0.51,0.103 (inactive),0.452,0.202,0.127,0.768,0.268,1.4
COCCOC(=O)N1C(=O)[C@@]2(c3cc(C#CCC(C(=O)OC)C(=O)OC)ccc31)[C@H](C(N)=O)[C@H]1C(=O)O[C@H](c3ccccc3)[C@H](c3ccccc3)N1[C@@H]2c1ccc(O)cc1,1.54,2.77 (inactive),2.65 (inactive),7.43 (inactive),2.58,0.819 (inactive),0.126,1.12,1.07,0.0254,1.09,0.235,0.283,-1.59 (inactive),1.42,0.863,0.69,1,0.938,0.187
CCOC(=O)C1=C[C@@H](C(C)(C)C)N(S(=O)(=O)c2ccc(C)cc2)[C@H]1c1ccc(C#N)cc1,1.56,0.3 (inactive),2.17 (inactive),1.75 (inactive),2.88,0.0374 (inactive),0.419,0.198,1.01,0.126,0.895,0.328,0.113,-0.385 (inactive),0.933,1.11,0.658,1.09,0.512,0.712
COC(=O)C(CC#Cc1ccc2c(c1)[C@]1(C(=O)N2)[C@H](C(=O)NC[C@H](O)c2ccccc2)[C@H]2C(=O)O[C@H](c3ccccc3)[C@H](c3ccccc3)N2[C@@H]1c1ccccc1OCCO)C(=O)OC,1.54,2.15 (inactive),-0.247 (inactive),2.59 (inactive),2.89,2.13 (inactive),-0.0598,0.8,1.12,-0.0332,1.19,0.138,0.141,0.163 (inactive),1.22,1.19,0.308,0.866,0.502,0.205
CC(C)(C)N1CC=CC23O[C@@H]4C=CCCOC(=O)C4[C@H]2C(=O)N(CCCCCCO)[C@@H]3C1=O (stereo not given in full),0.647,-0.0623 (inactive),-0.563 (inactive),0.352 (inactive),3.16,-0.2 (inactive),-0.171,-0.679,0.123,-0.238,1.34,0.017,0.0876,0.416 (inactive),-0.0479,-0.404,-1.09,-0.63,-0.983,0.406
C=CCC(OC(C)=O)[C@@H]1[C@@H](N(Cc2ccc(-c3cccc(C(F)(F)F)c3)o2)C(=O)Cc2ccc(F)cc2)c2cc(OCCCO)ccc2N1C(=O)Cc1ccc2ccccc2c1 (stereo not given in full),-0.783,-0.554 (inactive),0.181 (inactive),-0.669 (inactive),-0.199,-1.01 (inactive),-0.118,-0.244,-0.855,-0.125,-0.595,-0.341,0.228,0.705 (inactive),-0.195,-1.79,-0.676,-0.511,-0.286,1.12
